Assay [1] in a line: qHTS assay to identify small molecule antagonists of the sonic hedgehog signaling (Shh) pathway (AID 1259369). Also: nearly all actives have a fitted effect of over 45% in size. Also: potency is read from the fitted curve at half-maximal effect. In short, it runs like this: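 NIH/3T3-derived Gli1-Luc reporter cells plated 4 h, dosed with compound, then stimulated with conditioned medium for 24 h at 37 C. Firefly luciferase luminescence read after 30 min with detection reagent at room temperature.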
Assay [2] addresses Estrogen receptor beta (Homo sapiens) (UniProt Q92731). The assay is described as follows: qHTS assay to identify small molecule agonists of the estrogen receptor beta (ER-beta) signaling pathway (AID 1259377; active = well fitted activation curve with a large enough effect in the signal ratio in the repeat runs, not every such curve was filed as active; the % refers to the signal ratio). In outline: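 A UAS-controlled beta-lactamase reporter in ER-beta-UAS-bla HEK293T cells reports receptor activation. Compounds act for 16 hr at 37C in 2% charcoal-stripped serum, and a FRET substrate is read by fluorescence after 2 hours.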

Assay [3] can be described thus: qHTS assay to identify small molecule agonists of the androgen receptor (AR) signaling pathway in the presence of an antagonist - cell viability counter screen (AID 1259379; active = well fitted curve in the direction sought with a large enough effect in the repeat runs; an effect the other way counts as inactive or inconclusive;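 also: MDA-kb2 human breast cancer cells carrying an MMTV luciferase reporter; series mostly up to about 92 µM; nearly all actives have a fitted effect of over 25% in size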). In outline:
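MDA-kb2 cells (MMTV-luciferase, AR/GR), 3,000/well, 5 h attachment, then 3.0 µM nilutamide (final) and compounds at 15 concentrations. Viability by CellTiter-Fluor fluorescence after 16 h at 37 °C, 0% CO2, in the reporter wells.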

The nature of assay [4]: qHTS assay to identify small molecule agonists of the estrogen receptor beta (ER-beta) signaling pathway - cell viability counter screen (AID 1259380; active = well fitted curve in the direction sought with a large enough effect in the repeat runs; an effect the other way counts as inactive or inconclusive; also: nearly all actives have a fitted effect of over 30% in size; also: potency is read from the fitted curve at half-maximal effect). In outline:
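ER-beta-UAS-bla HEK293T cells in medium with 2% charcoal-stripped FBS, pre-incubated 6 hr, then treated 16 hr at 37C. Cytotoxicity read in the same wells by CellTiter-Glo luminescence after 30 min at room temperature.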

Assay [5] can be described thus: qHTS assay to identify small molecule agonists or antagonists of the thyroid stimulating hormone receptor (TSHR) signaling pathway - wild type cell line counter screen (AID 1259384). In outline:
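Counter screen in untransfected Hek293: compounds (15-point titration, triplicate) plus phosphodiesterase inhibitor Ro20-1724 added after 18 h plating; 30 min RT. Intracellular cAMP via competitive d2/cryptate immunoassay, 1 h incubation.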

In assay [6] the target is Thyrotropin receptor (Homo sapiens) (UniProt P16473). The assay is described as follows: qHTS assay to identify small molecule antagonists of the thyroid stimulating hormone receptor (TSHR) signaling pathway (AID 1259385). Also: nearly all actives have a fitted effect of over 20% in size. Also: potency is read from the fitted curve at half-maximal effect. In short, it runs like this:
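Antagonist mode: compound-treated TSHR-expressing HEK293 cells were stimulated with 1.5 ng/mL TSH (final) in presence of Ro20-1724 for 30 min at RT. HTRF cAMP detection after 1 h; each compound tested at 15 concentrations, triplicate.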

A short description of assay [7]: qHTS assay to identify small molecule agonists of the estrogen receptor alpha (ER-alpha) signaling pathway in the presence of an antagonist - cell viability counter screen (AID 1259386; active = well fitted curve in the direction sought with a large enough effect in the repeat runs; an effect the other way counts as inactive or inconclusive;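 also: series mostly up to about 92 µM; cells exposed to compounds for 22 h at 37 °C before the viability read; nearly all actives have a fitted effect of over 30% in size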). In outline:
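Cell viability in VM7Luc4E2 cells (endogenous full-length ER-alpha) measured by CellTiter-Fluor fluorescence in the same wells as the luciferase screen. Cells pre-cultured 5 days in charcoal-stripped serum, then treated 22 h with compounds at 15 concentrations plus 10.0nM ICI-182,780.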

Assay [8] addresses Progesterone receptor (Homo sapiens) (UniProt P06401). The assay is described as follows: qHTS assay to identify small molecule agonists of the progesterone receptor (PR) signaling pathway (AID 1346784). Also: nearly all actives have a fitted effect of over 30% in size. In outline:
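Agonist mode, quantitative HTS format in a HEK 293T line expressing a UAS-controlled beta-lactamase reporter; 16 hr compound exposure at 37C in 2% charcoal-stripped FBS, then LiveBLAzer B/G FRET fluorescence.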

Assay [9] can be described thus: qHTS assay to identify small molecule antagonists of the progesterone receptor (PR) signaling pathway - cell viability counter screen (AID 1346798; active = well fitted curve in the direction sought with a large enough effect in the repeat runs; an effect the other way counts as inactive or inconclusive; also: nearly all actives have a fitted effect of over 50% in size; also: potency is read from the fitted curve at half-maximal effect). In outline: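 Same-well multiplex: after 16 hr at 37C with compound and R5020 stimulation, HEK293T cells carrying a UAS-bla reporter received LiveBLAzer substrate (2 hr RT), then CellTiter-Glo (30 min RT) for luminescent viability.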

Assay [10] can be described thus: qHTS assay to identify small molecule agonists of the progesterone receptor (PR) signaling pathway - cell viability counter screen (AID 1346799). Also: nearly all actives have a fitted effect of over 45% in size. Also: potency is read from the fitted curve at half-maximal effect. In short, it runs like this: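 Counter screen for cytotoxicity: compound-treated PR-UAS-bla HEK293T cells (16 hr, 37C, 5% CO2) were assayed with CellTiter-Glo, luminescence measured after 30 min at room temperature.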
The nature of assay [11]: qHTS assay to identify small molecule antagonists of the TGF-beta/Smad signaling pathway - cell viability counter screen (AID 1346824; active = well fitted curve in the direction sought with a large enough effect in the repeat runs; an effect the other way counts as inactive or inconclusive; also: nearly all actives have a fitted effect of over 50% in size). In short, it runs like this: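 Cytotoxicity counter-screen run in the same wells as the beta-lactamase Smad reporter read: CellTiter-Glo luminescence after 30 min at room temperature. HEK 293T SBE-bla cells had 5 hr compound exposure at 37 C with TGF-beta1 (0.25 ng/mL stock).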

Assay [12] in a line: qHTS assay to identify small molecule agonists of the TGF-beta/Smad signaling pathway - cell viability counter screen (AID 1346829; active = well fitted curve in the direction sought with a large enough effect in the repeat runs; an effect the other way counts as inactive or inconclusive; also: top concentration of the series differs between compounds; nearly all actives have a fitted effect of over 45% in size). In outline: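 Same-well cytotoxicity: CellTiter-Glo added after the 2 hr room-temperature beta-lactamase substrate step, luminescence measured 30 min later; cells had 5 hr of compound at 37 C.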
Assay [13] deals with Thyrotropin-releasing hormone receptor (Homo sapiens) (UniProt P34981). The assay is described as follows: qHTS assay to identify small molecule antagonists of the thyrotropin-releasing hormone receptor (TRHR) signaling pathway (AID 1346877; active = well fitted inhibition curve with a large enough effect in the repeat runs, not every such curve was filed as active; also: series mostly up to about 51 µM). In short, it runs like this: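 TRHR-expressing HEK293 cells loaded with calcium dye for 2 h at 37 C; compounds pre-incubated 5 min at room temperature before TRH challenge at 1 nM final. Intracellular calcium fluorescence read kinetically for 3 min; 15 concentrations in triplicate.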

The target is the same in assay [14]. The assay is described as follows: qHTS assay to identify small molecule agonists of the thyrotropin-releasing hormone receptor (TRHR) signaling pathway (AID 1346891). Also: series mostly up to about 58 µM. In outline:
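Agonist-mode calcium mobilisation screen: TRHR-transfected HEK293 cells cultured overnight (18 h), dye-loaded for 2 h at 37 °C, exposed to compounds, and monitored by fluorescence for 3 min.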

Assay [15] addresses Estrogen receptor beta (Homo sapiens) (UniProt Q92731). The assay is described as follows: qHTS assay to identify small molecule antagonists of the estrogen receptor beta (ER-beta) signaling pathway (AID 1259378; active = well fitted inhibition curve with a large enough effect in the signal ratio in the repeat runs, not every such curve was filed as active; the % refers to the signal ratio; also: potency is read from the fitted curve at half-maximal effect). In short, it runs like this:
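Antagonist mode: compounds added to beta-lactamase reporter HEK293T ER-beta-UAS cells stimulated with E2 (1nM final), 16 hr at 37C. LiveBLAzer B/G FRET substrate, 2 hours room temperature, fluorescence read-out.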

Assay [16] in a line: qHTS assay to identify small molecule antagonists of the estrogen receptor beta (ER-beta) signaling pathway - cell viability counter screen (AID 1259382; active = well fitted curve in the direction sought with a large enough effect in the repeat runs; an effect the other way counts as inactive or inconclusive;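 also: HEK293T cells carrying ER-beta-UAS-bla reporter stimulated with estradiol; series mostly up to about 92 µM; nearly all actives have a fitted effect of over 55% in size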). In short, it runs like this:
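ER-beta-UAS-bla HEK293T cells in 2% charcoal-stripped FBS medium, treated with compound plus 1 nM 17-beta-estradiol for 16 h at 37C. Viability read by CellTiter-Glo luminescence after 30 min at room temperature in the same wells.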

Assay [17] deals with Estrogen receptor (Homo sapiens) (UniProt P03372). The assay is described as follows: qHTS assay to identify small molecule agonists of the estrogen receptor alpha (ER-alpha) signaling pathway in the presence of an antagonist (AID 1259383). Also: top concentration of the series differs between compounds; nearly all actives have a fitted effect of over 15% in size. In short, it runs like this:
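VM7Luc4E2 cells express endogenous full-length ER-alpha with an ERE-luciferase reporter and were hormone-deprived for 5 days. Compounds at 15 concentrations were added with 10.0nM ICI-182,780 for 22hr at 37C. Luminescence was read with ONE-Glo.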

Assay [18] has as its target Progesterone receptor (Homo sapiens) (UniProt P06401). The assay is described as follows: qHTS assay to identify small molecule antagonists of the progesterone receptor (PR) signaling pathway (AID 1346795; active = well fitted inhibition curve with a large enough effect in the signal ratio in the repeat runs, not every such curve was filed as active; the % refers to the signal ratio). In short, it runs like this:
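HEK293T PR-UAS-bla reporter cells in charcoal-stripped serum (2%) received compound after a 6 hr settling period, followed by R5020 agonist at 1 nM final; 16 hr incubation preceded the FRET substrate step and fluorescence measurement.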

The nature of assay [19]: qHTS assay to identify small molecule agonists of the TGF-beta/Smad signaling pathway (AID 1346859; active = well fitted activation curve with a large enough effect in the signal ratio in the repeat runs, not every such curve was filed as active; the % refers to the signal ratio; also: series mostly up to about 77 µM). In outline:
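Smad-responsive beta-lactamase reporter cells (HEK 293T) received compounds from DMSO stocks after overnight attachment, were incubated 5 hr, then treated 2 hr with FRET substrate before dual-emission fluorescence measurement (405 nm excitation).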

Assay [20] has as its target Androgen receptor (Homo sapiens) (UniProt P10275). The assay is described as follows: qHTS assay to identify small molecule agonists of the androgen receptor (AR) signaling pathway in the presence of an antagonist (AID 1259381). Also: nearly all actives have a fitted effect of over 15% in size. In short, it runs like this: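 MDA-kb2 cells carrying MMTV-luciferase (AR/GR responsive), 3,000 cells/well, co-treated with 3.0 uM nilutamide final. Compounds at 15 concentrations, 16 hr at 37C without CO2. Luciferase luminescence read after 30 min with ONE-Glo.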

The structures appear in SMILES notation. A number with no mark means an inactive call. Inconclusive results are not listed. Activity calls are given as the source filed them. Unless noted, calls follow the shape of the full dose curve.

Progesterone receptor (Homo sapiens), sequence (P06401 whole entry, looked up): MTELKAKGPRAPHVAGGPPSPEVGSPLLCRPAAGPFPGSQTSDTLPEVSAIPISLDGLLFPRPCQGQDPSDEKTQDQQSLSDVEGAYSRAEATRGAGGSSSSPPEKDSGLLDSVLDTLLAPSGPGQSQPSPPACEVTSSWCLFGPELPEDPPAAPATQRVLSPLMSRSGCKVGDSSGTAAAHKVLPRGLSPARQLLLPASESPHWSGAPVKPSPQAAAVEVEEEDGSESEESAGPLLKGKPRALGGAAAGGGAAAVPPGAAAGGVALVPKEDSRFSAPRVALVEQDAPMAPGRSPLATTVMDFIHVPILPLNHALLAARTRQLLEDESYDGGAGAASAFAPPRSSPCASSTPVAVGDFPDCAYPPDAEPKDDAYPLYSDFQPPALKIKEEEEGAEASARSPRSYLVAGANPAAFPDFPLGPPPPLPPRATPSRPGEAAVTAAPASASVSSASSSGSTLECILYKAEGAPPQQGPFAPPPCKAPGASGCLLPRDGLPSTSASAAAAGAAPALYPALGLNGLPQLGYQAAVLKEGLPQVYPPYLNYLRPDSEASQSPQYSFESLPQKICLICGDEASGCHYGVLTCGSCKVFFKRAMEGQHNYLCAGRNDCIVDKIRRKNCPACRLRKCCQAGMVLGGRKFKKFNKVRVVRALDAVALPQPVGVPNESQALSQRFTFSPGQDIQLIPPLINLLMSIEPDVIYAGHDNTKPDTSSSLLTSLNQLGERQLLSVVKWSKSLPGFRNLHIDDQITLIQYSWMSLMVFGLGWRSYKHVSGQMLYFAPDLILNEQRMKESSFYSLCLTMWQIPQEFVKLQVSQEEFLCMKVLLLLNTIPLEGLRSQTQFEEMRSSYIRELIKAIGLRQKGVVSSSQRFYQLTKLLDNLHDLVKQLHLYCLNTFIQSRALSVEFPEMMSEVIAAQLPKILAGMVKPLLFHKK
Estrogen receptor (Homo sapiens), sequence (P03372 whole entry, looked up): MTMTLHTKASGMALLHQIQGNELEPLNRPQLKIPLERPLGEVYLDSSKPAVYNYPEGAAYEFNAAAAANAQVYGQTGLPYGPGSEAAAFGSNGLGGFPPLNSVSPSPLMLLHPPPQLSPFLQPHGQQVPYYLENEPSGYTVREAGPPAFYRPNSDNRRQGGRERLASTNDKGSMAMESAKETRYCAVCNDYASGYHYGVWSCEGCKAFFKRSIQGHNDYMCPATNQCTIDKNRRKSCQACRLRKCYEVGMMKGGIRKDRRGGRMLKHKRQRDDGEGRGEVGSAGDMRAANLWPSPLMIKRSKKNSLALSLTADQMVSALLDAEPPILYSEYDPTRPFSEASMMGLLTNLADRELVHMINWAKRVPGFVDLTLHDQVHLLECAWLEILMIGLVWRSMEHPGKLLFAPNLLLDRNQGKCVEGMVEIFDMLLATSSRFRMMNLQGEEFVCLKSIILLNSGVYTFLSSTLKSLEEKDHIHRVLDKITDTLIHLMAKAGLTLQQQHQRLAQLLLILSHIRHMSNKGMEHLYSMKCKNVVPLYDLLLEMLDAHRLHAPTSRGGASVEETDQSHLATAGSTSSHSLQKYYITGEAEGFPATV
Thyrotropin-releasing hormone receptor (Homo sapiens), sequence (P34981 whole entry, looked up): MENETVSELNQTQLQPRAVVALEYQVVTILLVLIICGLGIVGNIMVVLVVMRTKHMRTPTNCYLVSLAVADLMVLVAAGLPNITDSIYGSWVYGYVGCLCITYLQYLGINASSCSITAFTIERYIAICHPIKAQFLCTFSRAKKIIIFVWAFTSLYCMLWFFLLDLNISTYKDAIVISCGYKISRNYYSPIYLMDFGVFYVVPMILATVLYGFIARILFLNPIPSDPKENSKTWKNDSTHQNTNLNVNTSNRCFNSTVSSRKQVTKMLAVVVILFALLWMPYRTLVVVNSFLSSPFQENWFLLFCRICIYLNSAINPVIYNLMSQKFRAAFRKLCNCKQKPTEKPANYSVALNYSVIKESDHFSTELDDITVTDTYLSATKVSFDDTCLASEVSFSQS
Thyrotropin receptor (Homo sapiens), sequence (P16473 whole entry, looked up): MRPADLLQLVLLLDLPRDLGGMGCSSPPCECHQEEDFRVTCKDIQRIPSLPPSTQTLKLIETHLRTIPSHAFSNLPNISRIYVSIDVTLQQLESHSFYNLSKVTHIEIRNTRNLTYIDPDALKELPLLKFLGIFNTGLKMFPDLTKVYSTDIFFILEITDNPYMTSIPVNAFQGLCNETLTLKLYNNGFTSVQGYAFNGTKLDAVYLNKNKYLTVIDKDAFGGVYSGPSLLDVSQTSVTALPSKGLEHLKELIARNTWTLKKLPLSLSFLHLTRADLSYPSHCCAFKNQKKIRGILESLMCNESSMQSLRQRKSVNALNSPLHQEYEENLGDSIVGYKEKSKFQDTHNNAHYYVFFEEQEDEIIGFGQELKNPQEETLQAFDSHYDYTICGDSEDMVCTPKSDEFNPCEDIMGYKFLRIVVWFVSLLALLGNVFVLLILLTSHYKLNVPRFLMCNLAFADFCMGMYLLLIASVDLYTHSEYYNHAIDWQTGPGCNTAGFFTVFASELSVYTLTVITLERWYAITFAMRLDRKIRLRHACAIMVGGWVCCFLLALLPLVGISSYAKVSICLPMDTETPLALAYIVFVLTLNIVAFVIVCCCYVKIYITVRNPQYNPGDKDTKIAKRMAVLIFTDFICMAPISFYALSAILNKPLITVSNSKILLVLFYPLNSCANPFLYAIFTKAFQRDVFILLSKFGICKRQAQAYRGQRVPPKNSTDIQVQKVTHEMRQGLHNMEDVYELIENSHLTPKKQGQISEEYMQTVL
Estrogen receptor beta (Homo sapiens), sequence (Q92731 whole entry, looked up): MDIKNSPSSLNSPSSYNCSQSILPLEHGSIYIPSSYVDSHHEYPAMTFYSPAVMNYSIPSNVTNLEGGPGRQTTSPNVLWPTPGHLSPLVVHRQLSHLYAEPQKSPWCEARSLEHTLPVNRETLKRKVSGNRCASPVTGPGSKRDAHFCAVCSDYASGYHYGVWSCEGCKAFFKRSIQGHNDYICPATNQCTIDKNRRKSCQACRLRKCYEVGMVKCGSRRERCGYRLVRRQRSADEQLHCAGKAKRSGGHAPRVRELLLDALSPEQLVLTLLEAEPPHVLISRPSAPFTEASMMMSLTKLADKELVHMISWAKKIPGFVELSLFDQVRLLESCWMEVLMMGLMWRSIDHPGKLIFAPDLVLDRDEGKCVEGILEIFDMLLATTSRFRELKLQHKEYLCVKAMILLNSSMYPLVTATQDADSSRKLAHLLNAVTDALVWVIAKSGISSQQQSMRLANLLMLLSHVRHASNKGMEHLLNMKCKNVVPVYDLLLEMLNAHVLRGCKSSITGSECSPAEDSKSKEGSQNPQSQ
Androgen receptor (Homo sapiens), sequence (P10275 whole entry, looked up): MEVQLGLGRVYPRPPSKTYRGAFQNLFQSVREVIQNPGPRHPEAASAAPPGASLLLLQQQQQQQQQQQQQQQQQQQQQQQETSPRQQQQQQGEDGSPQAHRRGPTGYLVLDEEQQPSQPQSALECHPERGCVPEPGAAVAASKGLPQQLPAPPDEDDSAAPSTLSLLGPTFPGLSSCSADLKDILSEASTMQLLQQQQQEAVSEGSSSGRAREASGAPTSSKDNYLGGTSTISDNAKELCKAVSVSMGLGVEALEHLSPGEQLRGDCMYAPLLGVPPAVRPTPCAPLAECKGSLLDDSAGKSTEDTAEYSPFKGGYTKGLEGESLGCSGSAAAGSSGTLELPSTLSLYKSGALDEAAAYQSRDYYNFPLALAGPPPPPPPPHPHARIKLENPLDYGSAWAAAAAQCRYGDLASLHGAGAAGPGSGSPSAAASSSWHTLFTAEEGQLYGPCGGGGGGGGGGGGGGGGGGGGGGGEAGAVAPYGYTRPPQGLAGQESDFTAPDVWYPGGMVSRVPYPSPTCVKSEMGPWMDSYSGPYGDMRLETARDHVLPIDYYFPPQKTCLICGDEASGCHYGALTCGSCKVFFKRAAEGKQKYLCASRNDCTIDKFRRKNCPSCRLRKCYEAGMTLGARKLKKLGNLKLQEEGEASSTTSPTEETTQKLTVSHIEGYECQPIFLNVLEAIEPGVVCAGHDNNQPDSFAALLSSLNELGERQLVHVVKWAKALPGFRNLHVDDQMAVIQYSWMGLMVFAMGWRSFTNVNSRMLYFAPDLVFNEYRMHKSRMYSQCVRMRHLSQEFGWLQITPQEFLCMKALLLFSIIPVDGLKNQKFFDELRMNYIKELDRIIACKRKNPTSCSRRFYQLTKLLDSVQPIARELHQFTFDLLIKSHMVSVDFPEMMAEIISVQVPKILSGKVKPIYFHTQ

In the case of `CCOC(=O)[C@H](CCc1ccccc1)N[C@H]1CCc2ccccc2N(CC(=O)O)C1=O`, the Potency result in [1], in assay [2], in assay [3], in assay [5], in assay [7] and in assay [11] was “inactive” each time. Moreover, the Potency result in assay [12] and in assay [14] was “inactive” in each case. Further, the Potency in [4] was 11.9 µM (active); in assay [6], 29.8 µM (active); in assay [9], 21.1 µM (active); in assay [10], 21.1 µM (active). In addition, the molecule was classed as inactive in assay [8] and in assay [13].

As to `CCCCOc1cc(C(=O)OCCN(CC)CC)ccc1N`, the Potency result in [1], in assay [2], in assay [15], in [16], in assay [17] and in [7] was “inactive” each time. In addition, the Potency result in assay [18], in assay [9], in assay [10], in [11], in assay [12] and in assay [14] was “inactive” throughout. Further, the molecule was classed as inactive in assay [8], in assay [19] and in assay [13].

Consider `CN1CCN(C2=Nc3ccccc3Sc3ccc(Cl)cc32)CC1`, for which the Potency entry in [1], in assay [15], in assay [3], in [4], in assay [20] and in [16] was “inactive” in each case. Further, the Potency entry in [5], in assay [6], in assay [7], in assay [9], in assay [10] and in [12] was “inactive” throughout. In addition, in assay [14], the Potency entry is “inactive”. Also, the result in assay [8] was inactive.

Turning to `CNS(=O)(=O)Cc1ccc2[nH]cc(CCN(C)C)c2c1`, the Potency result in assay [1], in assay [2], in assay [15], in assay [7], in assay [18] and in assay [9] was “inactive” in each case. In addition, the Potency entry in assay [10], in assay [11], in assay [12] and in assay [14] was “inactive” each time. The call in assay [8] and in [19] was inactive.

Turning to `Cc1ccc(C(=O)C(C)CN2CCCCC2)cc1` (stereo unspecified), the Potency result in assay [1], in assay [2], in [15], in assay [4], in assay [17] and in [5] was “inactive” in each case. Moreover, the Potency entry in assay [6], in assay [7], in assay [18], in assay [9], in assay [10] and in assay [11] was “inactive” each time. The Potency entry in assay [12] and in assay [14] was “inactive” in each case. In addition, the outcome in [8], in [19] and in assay [13] was inactive.

As to `C=CC(=O)OCC(C)OCC(C)OCC(C)OC(=O)C=C` (stereo unspecified), the Potency in [1] was 9.69 µM (active); in assay [15] it was 61.1 µM (active). Moreover, the Potency result in assay [2], in [16], in assay [17], in assay [9], in assay [10] and in assay [11] was “inactive” throughout. Also, in assay [14], the Potency entry is “inactive”. The molecule was called inactive in [8] and in assay [19].

`C[C@H](CCC(=O)O)[C@H]1CC[C@H]2[C@@H]3[C@H](O)C[C@@H]4C[C@H](O)CC[C@]4(C)[C@H]3CC[C@]12C`: the Potency result in [1], in [2], in [16], in assay [17], in assay [5] and in assay [6] was “inactive” each time. The Potency result in assay [7], in [9], in assay [10], in assay [11], in assay [12] and in [14] was “inactive” each time. Further, the outcome in assay [13] was inactive.

The values are drawn from PubChem BioAssay (Tox21).
